Screening data as filed in PubChem BioAssay.
The list is not random: actives were taken first. Their share in the collection is about 3.9%.
CDK5 inh: blocks human CDK5/p35 kinase activity; Q00535+Q15078; Recombinant CDK5/p35, ADP-Glo luminescence, 60 min; inhibition, % at 10 µM; 0.01% of 330,000 active; AID 488839;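 active means highest replicate inhibition of at least 50% and at least 75% of replicates reaching 50%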
ALR H2O2 inh: blocks human ALR sulfhydryl oxidase activity. P55789. purified ALR, DTT oxidation, H2O2 HRP-luminol luminescence. inhibition, % (concentration not given with the values). 3.8% of 290,000 active. AID 485317;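 active means mean replicate inhibition above about 79%, with every replicate also reaching it, limit read from the data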
CASP6 VEID inh: blocks human caspase-6 cleavage activity. P55212. purified caspase-6, Z-VEID-R110 cleavage fluorescence. inhibition, % at 12.5 µM. 0.53% of 350,000 active. AID 686996;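 active means mean inhibition across replicates at least about 35%, with every replicate also reaching that limit, limit read from the data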
Mot1-301 SUMO: SUMOylation pathway inhibition by Mot1-301 growth rescue; growth rescue, % at 18.8 µM; 1% of 320,000 active; S. cerevisiae Mot1-301 growth rescue, ATP luminescence, 38.5C; percent above DMSO median, 100 means doubled; AID 2716;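 active means every valid replicate shows activation above 250% relative to neutral control wells; inactive means the rest, any valid replicate at or below 250%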
NSD2 inh: blocks human histone methyltransferase NSD2. O96028. inhibition, % at 12.5 µM. 0.54% of 310,000 active. NSD2 peptide methylation, AlphaScreen, 120 min. AID 743445; in the data active means inhibition above about 50%
Target sequence (O96028 whole entry, looked up): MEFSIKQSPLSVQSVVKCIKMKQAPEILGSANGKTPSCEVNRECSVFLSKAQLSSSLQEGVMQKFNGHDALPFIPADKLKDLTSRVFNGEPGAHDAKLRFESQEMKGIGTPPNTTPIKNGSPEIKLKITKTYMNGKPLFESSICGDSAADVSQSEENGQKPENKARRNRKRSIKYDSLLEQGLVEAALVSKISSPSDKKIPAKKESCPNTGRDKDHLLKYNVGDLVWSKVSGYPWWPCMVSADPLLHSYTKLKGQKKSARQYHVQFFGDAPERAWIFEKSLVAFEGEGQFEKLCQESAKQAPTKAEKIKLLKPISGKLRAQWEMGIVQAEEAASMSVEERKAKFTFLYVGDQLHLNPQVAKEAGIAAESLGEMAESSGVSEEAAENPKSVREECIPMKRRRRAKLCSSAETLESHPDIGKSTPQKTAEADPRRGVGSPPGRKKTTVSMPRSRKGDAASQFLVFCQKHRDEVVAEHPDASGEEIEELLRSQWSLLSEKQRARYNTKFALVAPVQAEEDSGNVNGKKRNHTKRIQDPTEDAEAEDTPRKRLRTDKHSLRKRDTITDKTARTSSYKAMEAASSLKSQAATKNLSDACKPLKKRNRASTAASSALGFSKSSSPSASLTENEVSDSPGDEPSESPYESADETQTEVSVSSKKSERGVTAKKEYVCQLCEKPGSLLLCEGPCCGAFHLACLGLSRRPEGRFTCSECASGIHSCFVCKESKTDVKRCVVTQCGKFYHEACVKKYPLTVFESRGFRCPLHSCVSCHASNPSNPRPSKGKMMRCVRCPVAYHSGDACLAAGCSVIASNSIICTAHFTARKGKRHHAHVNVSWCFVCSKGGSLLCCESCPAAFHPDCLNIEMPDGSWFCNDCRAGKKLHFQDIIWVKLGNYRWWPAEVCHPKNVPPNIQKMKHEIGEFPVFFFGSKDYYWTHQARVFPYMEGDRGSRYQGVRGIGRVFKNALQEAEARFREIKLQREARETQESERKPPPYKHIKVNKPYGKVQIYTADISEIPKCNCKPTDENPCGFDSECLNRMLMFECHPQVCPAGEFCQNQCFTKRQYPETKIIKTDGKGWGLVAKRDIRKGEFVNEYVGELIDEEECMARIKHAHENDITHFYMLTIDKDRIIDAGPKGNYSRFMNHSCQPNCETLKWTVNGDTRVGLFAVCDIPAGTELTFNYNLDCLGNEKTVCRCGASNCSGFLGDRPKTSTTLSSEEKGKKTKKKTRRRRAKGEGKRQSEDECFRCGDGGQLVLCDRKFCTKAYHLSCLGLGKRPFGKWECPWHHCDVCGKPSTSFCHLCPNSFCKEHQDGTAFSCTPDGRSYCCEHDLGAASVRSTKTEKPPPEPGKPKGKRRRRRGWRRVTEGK
Glyco luc inh: N-linked glycosylation inhibition. AID 588692. 0.23% of 360,000 active. D54 ERlucT glycosylation luciferase reporter, 24 h; percent of 100 nM tunicamycin response. reporter increase, % at 12.5 µM;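 active means mean luciferase reporter signal, scaled so untreated is 0 and the glycosylation-blocking control 100, at or above a set limit in every replicate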;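 further: luciferase carries N-glycosylation sites so blocking glycosylation raises the light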
Large screens that a line does not name were inactive; ! = a repeat was not active.

Cc1cc2n(n1)C(c1ccc(N(C)C)cc1)Nc1ccccc1-2 (stereo unspecified)	none (no result: CASP6 VEID inh)
CC(C)(C)S(=O)(=O)c1ccc(S(=O)(=O)C(C)(C)C)s1	Mot1-301 SUMO 949 (no result: CDK5 inh, ALR H2O2 inh, CASP6 VEID inh, NSD2 inh, Glyco luc inh)
COC(=O)[C@@H]1[C@@H](CO)[C@@H]2Cn3c(ccc(-c4ccccc4)c3=O)[C@@H]2N1C(=O)CC1CC1	none (no result: CDK5 inh, ALR H2O2 inh, Mot1-301 SUMO, NSD2 inh, Glyco luc inh)
Cc1ccc(OC(=O)N(C)C[C@@H]2OCc3ccccc3-c3ccccc3C(=O)N([C@@H](C)CO)C[C@@H]2C)cc1	none (no result: CDK5 inh, ALR H2O2 inh, Mot1-301 SUMO, NSD2 inh, Glyco luc inh)
CCN(CC)CCn1c2c(c(SCC(=O)Nc3cc(OC)cc(OC)c3)nc1=O)CCC2	ALR H2O2 inh 96
Cc1ccccc1NC(=O)NC1(C(=O)N2CCOCC2)CCCCC1	none (no result: Mot1-301 SUMO)
COC(=O)c1ccc(NC(=S)Nc2ccccc2)cc1	none
O=C(N[C@H]1C=C[C@@H](CC(=O)N2CCC(Cc3ccccc3)CC2)O[C@@H]1CO)c1cnccn1	none (no result: CDK5 inh, ALR H2O2 inh, Mot1-301 SUMO, NSD2 inh, Glyco luc inh)
O=C(CSc1nnc(-c2ccccn2)o1)Nc1ccccc1Cl	ALR H2O2 inh 99
COc1ccccc1C#Cc1cnc2c(c1)C(=O)N([C@@H](C)CO)C[C@@H](C)[C@@H](CN(C)C(C)=O)O2	none (no result: CDK5 inh, ALR H2O2 inh, Mot1-301 SUMO, NSD2 inh, Glyco luc inh)
CCOc1nc2c(c(C)nn2-c2ccccc2)c(C)c1CCC(=O)N1CCN(c2ccccn2)CC1	none (no result: CDK5 inh, ALR H2O2 inh, CASP6 VEID inh, Mot1-301 SUMO, Glyco luc inh)
O=S(=O)(NC1CC2CCC1C2)c1ccc(Br)s1 (stereo unspecified)	Mot1-301 SUMO 449.8 (no result: CASP6 VEID inh)
CO[C@H](CN(C)C(=O)c1cnccn1)[C@@H](C)CN([C@H](C)CO)S(=O)(=O)c1ccc(Cl)cc1	none (no result: CDK5 inh, ALR H2O2 inh, Mot1-301 SUMO, NSD2 inh, Glyco luc inh)
O=C(NNC(=S)Nc1ccc(Br)cc1)c1ccccc1	ALR H2O2 inh 97
CCNC(=O)C[C@H]1CC[C@H]2[C@H](COc3ccc(NC(=O)c4cscn4)cc3C(=O)N2C)O1	none (no result: CDK5 inh, ALR H2O2 inh, Mot1-301 SUMO, NSD2 inh, Glyco luc inh)
CO[C@H]1CN(C)C(=O)c2ccc(NC(C)=O)cc2OC[C@H](C)N(Cc2cc(F)ccc2F)C[C@@H]1C	none (no result: CDK5 inh, ALR H2O2 inh, Mot1-301 SUMO, NSD2 inh, Glyco luc inh)
CC(C)CCN1CCN(C2CCN(c3ccccc3)CC2)CC1CCO (stereo unspecified)	ALR H2O2 inh 98
COc1ccc(-c2nc(-c3cccs3)c(-c3cccs3)[nH]2)cc1O	ALR H2O2 inh 99 (no result: CASP6 VEID inh)
Cc1ccc(NC(=O)CSc2nc(=O)n(CCN3CCOCC3)c3c2CCCC3)cc1	none (no result: NSD2 inh)
COc1ccccc1CN1[C@@H]2CN(C(=O)C3CCCCC3)c3ccccc3[C@@H]2[C@@H]1CO	none (no result: CDK5 inh, ALR H2O2 inh, Mot1-301 SUMO, NSD2 inh, Glyco luc inh)
O=C(C[C@@H]1CC[C@@H]2[C@H](COC[C@H](O)CN2C(=O)c2cccnc2)O1)NCc1ccccc1	none (no result: CDK5 inh, ALR H2O2 inh, Mot1-301 SUMO, NSD2 inh, Glyco luc inh)
Oc1ccc(C2CNCCc3c2cc(O)c(O)c3Cl)cc1 (stereo unspecified)	ALR H2O2 inh 99! (no result: NSD2 inh)
CC(=O)c1ccc(-c2ccc(C(=O)NC3CC(C)(C)NC(C)(C)C3)o2)cc1	ALR H2O2 inh 98.0
Oc1ccc(N=Cc2ccc(O)c(O)c2)cc1	ALR H2O2 inh 99 (no result: CASP6 VEID inh, NSD2 inh)
Cn1c(SCC(=O)NCc2ccc(F)cc2)ncc(C(=O)Nc2ccccc2)c1=O	none
C[C@H]1CN([C@@H](C)CO)C(=O)c2cccc(NS(C)(=O)=O)c2O[C@H]1CN(C)C(=O)Nc1ccccc1	none (no result: CDK5 inh, ALR H2O2 inh, Mot1-301 SUMO, NSD2 inh, Glyco luc inh)
O=C(c1cnccn1)N1CC(=O)N2[C@@H](CO)[C@H](c3ccc(-c4ccccc4)cc3)[C@@H]2C1	none (no result: CDK5 inh, ALR H2O2 inh, Mot1-301 SUMO, NSD2 inh, Glyco luc inh)
C[C@H](CO)N1C[C@H](C)[C@H](CN(C)C)Oc2cc(C#CCN(C)C)ccc2S1(=O)=O	none (no result: CDK5 inh, ALR H2O2 inh, Mot1-301 SUMO, NSD2 inh, Glyco luc inh)
CC(=O)c1ccc(N2CCC(C(=O)O)CC2)cc1	none
CN1c2ccsc2/C(=N/NC(=O)c2c(F)cccc2F)CS1(=O)=O	none (no result: CASP6 VEID inh)
Cc1cccc(NC(=S)NNC(=O)c2ccc(Br)o2)c1	ALR H2O2 inh 94 (no result: CASP6 VEID inh)
CCOc1cc(/C=N/N=C/c2ccc(O)c(OCC)c2)ccc1O	none
COc1ccc(N2CCN(c3ncccc3C#N)CC2)cc1	ALR H2O2 inh 97 (no result: CASP6 VEID inh)
Cc1cc(C(=O)Nc2ccc3c(c2)C(=O)N(C)[C@H]2CC[C@@H](CC(=O)NCc4ccc(-c5ccccc5)cc4)O[C@H]2CO3)no1	none (no result: CDK5 inh, ALR H2O2 inh, Mot1-301 SUMO, NSD2 inh, Glyco luc inh)
O=C/C=C/c1ccc2c(c1)OCO2	none (no result: CDK5 inh, ALR H2O2 inh, Mot1-301 SUMO, NSD2 inh, Glyco luc inh)
Cc1ccc(-c2ccccc2NC(=O)CS(=O)CC(=O)Nc2ccc(C)c(Cl)c2)o1 (stereo unspecified)	ALR H2O2 inh 99 (no result: NSD2 inh)
Nc1ccc(S(=O)(=O)c2ccc(N)c(N)c2)cc1	ALR H2O2 inh 88.5
Oc1ccccc1C1CC(c2cccs2)=NC(c2ccc(Cl)cc2)N1 (stereo unspecified)	none
CCN(CCCNC(=O)CN1C(=O)COc2ccccc21)c1cccc(C)c1	ALR H2O2 inh 99 (no result: CASP6 VEID inh)
